# Source: the supplement of paper PMC6555819
# Experiments:
# Assay in all cases: PBM binding z-score (relative to random genomic background probes); higher = stronger binding; sequences stand for … in GC…GCGATTGACAGCGTAGAATGAAGG
# [1] = system: FXR:RXRa (NR concentration 270 nM, RXRa partner concentration 90 nM)
# In short: (§1)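 Binding buffer was PBS pH 7.4 with 2% milk, 0.02% Triton X-100, 1 mM DTT, 0.2 mg/mL BSA and 0.4 mg/ml salmon testes DNA. In it, ligand-free nuclear receptor dimers were incubated 1 h on custom Agilent 4×180K protein-binding microarrays carrying double-stranded probes. Antibodies against each partner (one per run) detected binding, and z-scores were calculated against random background probes after regression normalization of scanned fluorescence.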
# [2] = system: LXRa:RXRa (NR concentration 270 nM, RXRa partner concentration 90 nM)
# In short: as §1
# [3] = system: LXRa homodimer (NR concentration 270 nM)
# In short: as §1
# [4] = system: LXRb:RXRa (NR concentration 270 nM, RXRa partner concentration 90 nM)
# In short: as §1
# [5] = system: LXRb homodimer (NR concentration 270 nM)
# In short: as §1
# [6] = system: PPARa:RXRa (NR concentration 270 nM, RXRa partner concentration 90 nM)
# In short: as §1
# [7] = system: PPARg:RXRa (NR concentration 180 nM, RXRa partner concentration 90 nM)
# In short: as §1
# [8] = system: PPARg:RXRa 270nM:90nM, anti-RXR (NR concentration 270 nM, RXRa partner concentration 90 nM)
# In short: as §1
# [9] = system: PPARg:RXRa 30nM:10nM, anti-RXR (NR concentration 30 nM, RXRa partner concentration 10 nM)
# In short: as §1
# [10] = system: PPARg:RXRa 90nM:30nM, anti-RXR (NR concentration 90 nM, RXRa partner concentration 30 nM)
# In short: as §1
# [11] = system: PPARg:RXRa DBDmut IVT, anti-RXR (DBD mutation: RXRa K156A/R161A, NR concentration 270 nM, RXRa partner concentration 90 nM)
# In short: as §1
# [12] = system: PPARg:RXRa IVT, anti-PPARg (NR concentration 270 nM, RXRa partner concentration 90 nM)
# In short: as §1
# [13] = system: PPARg DBDmut:RXRa IVT, anti-PPARg (DBD mutation: PPARg1 K132A/R137A, NR concentration 270 nM, RXRa partner concentration 90 nM)
# In short: as §1
# [14] = system: PPARg DBDmut IVT, anti-PPARg (DBD mutation: PPARg1 K132A/R137A, NR concentration 270 nM)
# In short: as §1
# [15] = system: PPARg homodimer (NR concentration 180 nM)
# In short: as §1
# [16] = system: PXR:RXRa (NR concentration 270 nM, RXRa partner concentration 90 nM)
# In short: as §1
# [17] = system: PXR homodimer (NR concentration 270 nM)
# In short: as §1
# [18] = system: RARa:RXR (NR concentration 270 nM, RXRa partner concentration 90 nM)
# In short: as §1
# [19] = system: RARa homodimer (NR concentration 270 nM)
# In short: as §1
# [20] = system: RARb:RXRa (NR concentration 270 nM, RXRa partner concentration 90 nM)
# In short: as §1
Sequence,PBM binding z-score [1],PBM binding z-score [2],PBM binding z-score [3],PBM binding z-score [4],PBM binding z-score [5],PBM binding z-score [6],PBM binding z-score [7],PBM binding z-score [8],PBM binding z-score [9],PBM binding z-score [10],PBM binding z-score [11],PBM binding z-score [12],PBM binding z-score [13],PBM binding z-score [14],PBM binding z-score [15],PBM binding z-score [16],PBM binding z-score [17],PBM binding z-score [18],PBM binding z-score [19],PBM binding z-score [20]
CGGCAAAGTTCAAGGTAACGTAACAGAAAGCAGC,6.25,5.26,1.74,3.16,-0.0277,4.47,3.94,4.6,1.59,3.43,0.813,1.56,-1.51,-0.284,2.12,4.05,2.11,3.29,0.805,5.04
TCTTATAGGTAATACAGGTGAAAGTCGGCATCTA,1.18,1.45,0.636,1.17,0.858,2.06,1.26,2.8,3.97,3.16,4.02,3.44,1.76,1.72,1.19,0.981,0.463,1.37,1.47,0.816
CAAACTAGGTCACCGGCAGGTCAAAGTCCGCATG,5.82,5.46,3.97,4.21,0.888,5.7,9.54,7.62,5.44,7.61,8.64,8.72,2.38,0.783,4.83,5.26,0.922,6.42,1.55,4.93
CGTCCAAGGTCAAGGCTAGGTCAGTGAAAGCATT,7.26,5.52,1.5,4.11,-0.26,5.33,4.97,5.35,1.61,4.01,3.68,4.19,-0.104,-0.338,5.83,5.03,1.42,6.19,1.29,5.43
TCGAGTAGATTAGGGGCATTCAGAATGGCGTCGA,-0.41,-0.292,-0.833,0.457,-0.772,0.269,-0.0813,0.334,0.917,0.699,0.671,-0.44,-1.09,-1.25,-0.958,0.158,-0.306,-0.0495,-1.16,0.182
GCTTACGGGTCAAAGGTTATCGCATGAATAGAAT,7.98,5.85,0.561,5.81,0.413,6.94,11.7,9.26,8.55,10.3,5.17,6.06,0.968,0.942,2.75,6.19,0.364,8.16,0.571,4.76
TCTTGTAGATCAACAGGACGTTAAGAAAGATCGA,0.291,0.413,-0.398,0.173,-0.226,0.653,0.338,1.62,2.86,2.27,1.79,0.305,0.99,0.998,0.259,0.135,-0.241,0.574,0.262,-0.11
TCTGCTAGGTCAGTTGGTCAGCTCACGAGCTGCC,1.02,0.925,-0.62,0.62,0.255,1.53,0.508,1.87,1.28,1.87,3.21,3.07,0.484,0.713,-0.202,0.341,-1.06,0.601,-1.19,3.18
